Compound activity: PubChem BioAssay, several laboratories
phage Ecoli inh = E. coli growth loss with phage present | 0.26% of 360,000 active | inhibition, % at 11.9 µM | growth absorbance; in the data active = inhibition above about 11%
AddAB inh = less growth of phage-infected E. coli with AddAB | E. coli expressing H. pylori AddAB, absorbance growth | inhibition, % at 11.9 µM | 0.29% of 330,000 active; in the data active = inhibition above about 12%;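 note: 0% = vehicle wells of infected cells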
E coli growth-1 = blocks Escherichia coli growth. OD600, 23 h; active compounds read low. OD600 absorbance (no concentration beside the values). 0.21% of 330,000 active. AID 1053175;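 active = OD600 absorbance below the run mean of sample wells minus 3.6 SD, in any replicate, cut at about 0.56 in these data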
E coli growth-2 = reduces bacterial viability in AddAB counter-screen; E. coli V3065 growth, OD600 absorbance, 18 h; 0.27% of 330,000 active; inhibition, % at 11.9 µM; AID 449728;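 active = inhibition above the campaign's mean inhibition across all tested compounds plus 3 SD, cut at about 9.9% in these data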;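 note: uninfected addAB+ strain grown without phage in ampicillin broth; 0% = DMSO wells and 100% = ciprofloxacin 0.95 µg/ml wells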
Calb FLC = C. albicans growth modulation with fluconazole | C. albicans CaCi-2 (fluconazole-resistant clinical isolate) + fluconazole, Alamar Blue growth, 48 h | AID 1979 | 0.57% of 300,000 active | growth inhibition, % (concentration not given with the values);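 active = growth inhibition above about 58% in most replicates, limit read from the data, passing the limit was not always enough; inconclusive = exactly half the replicates above a set limit; inactive = most replicates below a set limit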;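 note: all wells also contain fluconazole at 8 µg/ml as a sub-toxic cotreatment; 0% = median of DMSO wells and 100% = median of geldanamycin control wells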
Tat export inh = E. coli Tat transport inhibition. 0.036% of 340,000 active. E. coli MC4100 TorA-mCherry Tat export, fluorescence. AID 488895. inhibition, % at 10 µM;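 active = mean replicate inhibition at least 50% and at least half of replicates individually reaching 50%; inconclusive = only one of the two criteria met; inactive = neither criterion met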;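 note: exported cargo escapes ClpAP degradation while cytoplasmic cargo is degraded and loses fluorescence; 0% = median of neutral control wells and 100% = median of NaSCN control wells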
An asterisk follows results filed as active; ? = inconclusive; · = no result given. The list is not random: actives were taken first. Their share in the collection is about 0.9%.

SMILES	phage Ecoli inh	AddAB inh	E coli growth-1	E coli growth-2	Calb FLC	Tat export inh
O=C(N/N=C\c1ccc([N+](=O)[O-])s1)c1cncc(Br)c1	4	5	·	5	108*	-16
C/C(CC(=O)Nc1cc(C)ccn1)=N\NC(=O)c1cccc(C)c1O	11*	10	·	7	94*	3
O=C1C(Nc2ccccc2)=C(N2CCCCC2)C(=O)c2ccccc21	3	1	0.74	1	8	-8
Oc1ccc(C(Cc2ccc3ccccc3n2)=NNc2ccccc2)c(O)c1	·	·	0.67	·	·	·
COc1cnc(-c2ccccn2)nc1Sc1ccccc1Cl	0	0	0.65	-3	81*	-13
COc1ccc(-c2nn(-c3ccccc3)cc2C=NNS(=O)(=O)c2ccccc2)cc1	·	·	0.8	·	·	·
COc1ccc(-c2nc(CN3CCN(c4cc(C)nc(C)c4)CC3)c(C)o2)c2ccccc12	4	-1	0.64	-3	84*	5
CC=CC(=O)N1CC2(CC(c3cccc(NC(=O)C(C)=CC)c3)=NO2)CC1C(N)=O (stereo not drawn)	·	·	0.64	·	·	·
Cc1cccc(N2CCN(c3nc(C)cc(C)c3C#N)CC2C)c1 (stereo not drawn)	3	2	0.71	-2	90*	11
COc1ccc(CC(N)C(=O)NC2C(CO)OC(n3cnc4c(N(C)C)ncnc43)C2O)cc1 (stereo not drawn)	·	·	0.3*	·	·	·
Cc1ccsc1C(=O)OCC(=O)Nc1sccc1C(N)=O	3	-2	0.68	-1	96*	5
CCCCCN=C(N)NN=Cc1c[nH]c2ccc(OC)cc12	·	·	0.059*	·	·	·
CC[n+]1ccccc1/C=C1\Sc2ccc(C)cc2N1C	0	2	0.64	2	61	-2
COc1cc(C=NNC(=O)c2ccccn2)ccc1OC(=O)c1ccc(Br)cc1	·	·	0.71	·	·	·
O=C(Nc1nc(-c2cccs2)c(C(=O)C(F)(F)F)s1)c1ccccc1	3	7	0.69	3	20	16
COc1cccc(C2C(C(=O)c3cc4ccccc4o3)=C(O)C(=O)N2c2cc(C)on2)c1OC (stereo not drawn)	0	-3	0.72	-1	78*	-1
CC(=CC(=O)C(F)(F)F)Nc1ccc(C(F)(F)F)cc1	·	·	0.7	·	·	·
CCOc1ccc(NC(=O)COC(=O)CC2CCCCC2)cc1	12*	0	0.69	-1	·	-11
CNC1=C(N(C(C)=O)c2ccc(Br)cc2)C(=O)c2ccccc2C1=O	-1	3	0.68	4	103*	-5
Brc1ccc(/C=C/C=N/Nc2nc3ccccc3s2)cc1	0	0	·	2	99*	-6
COc1ccc(OC)c(NC(=O)C(=O)/C=C(\O)c2cc(OC)ccc2OC)c1	3	-2	·	-3	104*	6
CS/C(=C\[N+](=O)[O-])Nc1ccc(Cl)cc1	3	0	·	6	102*	-4
COc1cccc(NC(=O)Nc2nc(SC)ns2)c1	5	2	0.64	2	-18	6
COc1ccc(C=NOCC(=O)Nc2nc3ccccc3s2)cc1	·	·	0.64	·	·	·
O=C(COC(=O)C=Cc1cccc(C(F)(F)F)c1)NC(c1ccccc1)c1ccccc1	·	·	0.77	·	·	·
SMILES	phage Ecoli inh	AddAB inh	E coli growth-1	E coli growth-2	Calb FLC	Tat export inh
O=C(CCC(=O)Nc1ccc(Cl)cc1)NN=Cc1ccc2c(c1)OCO2	·	·	0.69	·	·	·
CCOc1cc(C=NNC(=O)CN2CCOCC2)ccc1OCc1ccccc1	·	·	0.71	·	·	·
N/C(Cc1ccc(Cl)c(Cl)c1)=N\OC(=O)c1cccs1	0	3	0.64	-1	101*	-10
CCOC(=O)C1C2COc3ccc(Cl)cc3C2N2C(=O)CN(Cc3ccc(F)cc3)C(=O)[C@@]12C (stereo partly drawn)	·	·	0.64	·	·	·
CC1CCCCC1NC(=O)C1CCN(S(=O)(=O)c2ccc(-n3cnnn3)cc2)CC1 (stereo not drawn)	3	10	0.77	38*	-22	6
CC(C)c1ccc(NC(=O)Cc2cn(C)c3ccccc23)cc1	4	3	0.68	0	114*	14
